# Results reported in the supplement of paper PMC12282887.
# ± gives the standard deviation of the averaged measurements.
# Columns and labels:
# Assay in all cases: promoter activity interaction Z-score (Lux/OD deviation from empty-vector control); higher = stronger promoter induction by the compound
# [1] = test system: E. coli BW25113 acrABp lux reporter
# Procedure, shortened: (§1)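 Reporter strains of E. coli BW25113 grew at 37°C in 40 µl LB Lennox in 384-well plates. Readings of OD600 and luminescence were taken every 30 min over 12 h, integrated over 0–8 h (wild type) or 1–9 h (deletion strains), and wells below 10% of the median growth value were excluded. Scores are Z-transformed residuals of growth-normalised luminescence from a fit against a control.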
# [2] = test system: E. coli BW25113 micFp lux reporter
# Procedure, shortened: as §1
# [3] = test system: E. coli BW25113 ompFp lux reporter
# Procedure, shortened: as §1
# [4] = test system: E. coli BW25113 robp lux reporter
# Procedure, shortened: as §1
# [5] = test system: E. coli BW25113 soxSp lux reporter
# Procedure, shortened: as §1
# [6] = test system: E. coli BW25113 tolCp lux reporter
# Procedure, shortened: as §1
# [7] = 0.64 µg/ml, genetic background: wild type
# [8] = 0.64 µg/ml, genetic background: ΔmarA
# [9] = 0.64 µg/ml, genetic background: Δrob
# [10] = 0.64 µg/ml, genetic background: ΔsoxS
# [11] = 1.3 µg/ml, genetic background: wild type
# [12] = 1.3 µg/ml, genetic background: ΔmarA
# [13] = 1.3 µg/ml, genetic background: Δrob
# [14] = 1.3 µg/ml, genetic background: ΔsoxS
# [15] = 2.6 µg/ml, genetic background: wild type
# [16] = 2.6 µg/ml, genetic background: ΔmarA
# [17] = 2.6 µg/ml, genetic background: Δrob
# [18] = 2.6 µg/ml, genetic background: ΔsoxS
# [19] = 5.1 µg/ml, genetic background: wild type
# [20] = 5.1 µg/ml, genetic background: ΔmarA
# [21] = 5.1 µg/ml, genetic background: Δrob
# [22] = 5.1 µg/ml, genetic background: ΔsoxS
compound,measurement,setting,value
C[n+]1ccc(-c2cc[n+](C)cc2)cc1 [Paraquat],promoter activity interaction Z-score,[1]; [7],0.0325 ± 0.07
same,promoter activity interaction Z-score,[1]; [8],0.871 ± 1.1
same,promoter activity interaction Z-score,[1]; [9],0.287 ± 0.14
same,promoter activity interaction Z-score,[1]; [10],-0.155 ± 0.38
same,promoter activity interaction Z-score,[1]; [11],-0.0426 ± 0.21
same,promoter activity interaction Z-score,[1]; [12],0.412 ± 0.8
same,promoter activity interaction Z-score,[1]; [13],0.484 ± 0.32
same,promoter activity interaction Z-score,[1]; [14],0.177 ± 0.18
same,promoter activity interaction Z-score,[1]; [15],0.406 ± 0.016
same,promoter activity interaction Z-score,[1]; [16],0.865 ± 0.77
same,promoter activity interaction Z-score,[1]; [17],0.362 ± 0.13
same,promoter activity interaction Z-score,[1]; [18],0.148 ± 0.023
same,promoter activity interaction Z-score,[1]; [19],0.966 ± 0.12
same,promoter activity interaction Z-score,[1]; [20],0.0695 ± 0.017
same,promoter activity interaction Z-score,[1]; [21],1.06 ± 0.54
same,promoter activity interaction Z-score,[1]; [22],0.747 ± 0.85
same,promoter activity interaction Z-score,[2]; [7],0.149 ± 0.24
same,promoter activity interaction Z-score,[2]; [8],1.489 ± 0.0083
same,promoter activity interaction Z-score,[2]; [9],1.28 ± 0.4
same,promoter activity interaction Z-score,[2]; [10],-0.129 ± 0.0025
same,promoter activity interaction Z-score,[2]; [11],0.566 ± 0.14
same,promoter activity interaction Z-score,[2]; [12],2.36 ± 0.1
same,promoter activity interaction Z-score,[2]; [13],2.69 ± 0.87
same,promoter activity interaction Z-score,[2]; [14],-0.0229 ± 0.11
same,promoter activity interaction Z-score,[2]; [15],1.23 ± 0.11
same,promoter activity interaction Z-score,[2]; [16],3.79 ± 0.15
same,promoter activity interaction Z-score,[2]; [17],4.57 ± 1.3
same,promoter activity interaction Z-score,[2]; [18],-0.156 ± 0.22
same,promoter activity interaction Z-score,[2]; [19],3.89 ± 0.099
same,promoter activity interaction Z-score,[2]; [20],5.91 ± 1.2
same,promoter activity interaction Z-score,[2]; [21],8.849 ± 0.017
same,promoter activity interaction Z-score,[2]; [22],-0.509 ± 0.16
same,promoter activity interaction Z-score,[3]; [7],0.528 ± 0.083
same,promoter activity interaction Z-score,[3]; [8],0.49 ± 0.27
same,promoter activity interaction Z-score,[3]; [9],0.489 ± 0.56
same,promoter activity interaction Z-score,[3]; [10],0.272 ± 0.36
same,promoter activity interaction Z-score,[3]; [11],0.484 ± 0.34
same,promoter activity interaction Z-score,[3]; [12],0.321 ± 0.0078
same,promoter activity interaction Z-score,[3]; [13],0.81 ± 0.54
same,promoter activity interaction Z-score,[3]; [14],0.308 ± 0.03
same,promoter activity interaction Z-score,[3]; [15],0.864 ± 0.28
same,promoter activity interaction Z-score,[3]; [16],0.472 ± 0.45
same,promoter activity interaction Z-score,[3]; [17],1.09 ± 0.6
same,promoter activity interaction Z-score,[3]; [18],0.514 ± 0.2
same,promoter activity interaction Z-score,[3]; [19],1.34 ± 0.52
same,promoter activity interaction Z-score,[3]; [20],0.867 ± 0.69
same,promoter activity interaction Z-score,[3]; [21],1.96 ± 1.2
same,promoter activity interaction Z-score,[3]; [22],-2.03
same,promoter activity interaction Z-score,[4]; [7],-0.182 ± 0.091
same,promoter activity interaction Z-score,[4]; [8],0.325 ± 0.15
same,promoter activity interaction Z-score,[4]; [9],0.533 ± 0.16
same,promoter activity interaction Z-score,[4]; [10],0.786 ± 0.081
same,promoter activity interaction Z-score,[4]; [11],0.394 ± 0.0088
same,promoter activity interaction Z-score,[4]; [12],-0.0344 ± 0.25
same,promoter activity interaction Z-score,[4]; [13],0.769 ± 0.054
same,promoter activity interaction Z-score,[4]; [14],1.6 ± 0.18
same,promoter activity interaction Z-score,[4]; [15],0.405 ± 0.13
same,promoter activity interaction Z-score,[4]; [16],-0.176 ± 0.36
same,promoter activity interaction Z-score,[4]; [17],-0.103 ± 0.18
same,promoter activity interaction Z-score,[4]; [18],0.939 ± 0.087
same,promoter activity interaction Z-score,[4]; [19],-1.49 ± 0.031
same,promoter activity interaction Z-score,[4]; [20],-1.22 ± 0.88
same,promoter activity interaction Z-score,[4]; [21],-1.65 ± 0.29
same,promoter activity interaction Z-score,[4]; [22],-2.13
same,promoter activity interaction Z-score,[5]; [7],2.83 ± 0.11
same,promoter activity interaction Z-score,[5]; [8],2.9 ± 0.097
same,promoter activity interaction Z-score,[5]; [9],3.15 ± 0.6
same,promoter activity interaction Z-score,[5]; [10],3.26 ± 0.44
same,promoter activity interaction Z-score,[5]; [11],4.46 ± 0.059
same,promoter activity interaction Z-score,[5]; [12],4.28 ± 0.14
same,promoter activity interaction Z-score,[5]; [13],5.3 ± 1.6
same,promoter activity interaction Z-score,[5]; [14],4.33 ± 0.021
same,promoter activity interaction Z-score,[5]; [15],6.809 ± 0.059
same,promoter activity interaction Z-score,[5]; [16],7.02 ± 1.1
same,promoter activity interaction Z-score,[5]; [17],7.7 ± 0.67
same,promoter activity interaction Z-score,[5]; [18],5.69 ± 0.3
same,promoter activity interaction Z-score,[5]; [19],13.3 ± 0.42
same,promoter activity interaction Z-score,[5]; [20],13.9 ± 0.57
same,promoter activity interaction Z-score,[5]; [21],13.2 ± 0.83
same,promoter activity interaction Z-score,[5]; [22],7.48 ± 0.55
same,promoter activity interaction Z-score,[6]; [7],0.284 ± 0.95
same,promoter activity interaction Z-score,[6]; [8],0.749 ± 0.29
same,promoter activity interaction Z-score,[6]; [9],0.775 ± 0.4
same,promoter activity interaction Z-score,[6]; [10],-0.838 ± 0.78
same,promoter activity interaction Z-score,[6]; [11],-0.11 ± 0.4
same,promoter activity interaction Z-score,[6]; [12],1.44 ± 1.1
same,promoter activity interaction Z-score,[6]; [13],0.62 ± 0.32
same,promoter activity interaction Z-score,[6]; [14],0.0157 ± 0.29
same,promoter activity interaction Z-score,[6]; [15],2.66 ± 0.41
same,promoter activity interaction Z-score,[6]; [16],3 ± 0.23
same,promoter activity interaction Z-score,[6]; [17],2.88 ± 0.087
same,promoter activity interaction Z-score,[6]; [18],-0.245 ± 1.2
same,promoter activity interaction Z-score,[6]; [19],3.73 ± 0.21
same,promoter activity interaction Z-score,[6]; [20],6.42 ± 0.38
same,promoter activity interaction Z-score,[6]; [21],3.99 ± 0.79
same,promoter activity interaction Z-score,[6]; [22],-0.515 ± 0.099
